Consider 66 compounds from PubChem BioAssay AID588590 (National Center for Advancing Translational Sciences (NCATS), 2011).

About 4,000 (1%) of roughly 390,000 compounds were called active. Entries that show only a call come without a potency. Inconclusive results (about 7%) are left out. Calls come from the whole dose curve; as a rule, active = well fitted inhibition curve with a large enough effect; inconclusive = small, poorly fitted or top-dose-only effect, or another doubt; inactive = no such curve, though single readings can be large or run the other way. The sample as a whole holds a higher share of actives than the screen did.
Potency is the fitted concentration of half-maximal effect.

Chain of DNA polymerase iota (Homo sapiens) (Q9UNA4 whole entry, looked up): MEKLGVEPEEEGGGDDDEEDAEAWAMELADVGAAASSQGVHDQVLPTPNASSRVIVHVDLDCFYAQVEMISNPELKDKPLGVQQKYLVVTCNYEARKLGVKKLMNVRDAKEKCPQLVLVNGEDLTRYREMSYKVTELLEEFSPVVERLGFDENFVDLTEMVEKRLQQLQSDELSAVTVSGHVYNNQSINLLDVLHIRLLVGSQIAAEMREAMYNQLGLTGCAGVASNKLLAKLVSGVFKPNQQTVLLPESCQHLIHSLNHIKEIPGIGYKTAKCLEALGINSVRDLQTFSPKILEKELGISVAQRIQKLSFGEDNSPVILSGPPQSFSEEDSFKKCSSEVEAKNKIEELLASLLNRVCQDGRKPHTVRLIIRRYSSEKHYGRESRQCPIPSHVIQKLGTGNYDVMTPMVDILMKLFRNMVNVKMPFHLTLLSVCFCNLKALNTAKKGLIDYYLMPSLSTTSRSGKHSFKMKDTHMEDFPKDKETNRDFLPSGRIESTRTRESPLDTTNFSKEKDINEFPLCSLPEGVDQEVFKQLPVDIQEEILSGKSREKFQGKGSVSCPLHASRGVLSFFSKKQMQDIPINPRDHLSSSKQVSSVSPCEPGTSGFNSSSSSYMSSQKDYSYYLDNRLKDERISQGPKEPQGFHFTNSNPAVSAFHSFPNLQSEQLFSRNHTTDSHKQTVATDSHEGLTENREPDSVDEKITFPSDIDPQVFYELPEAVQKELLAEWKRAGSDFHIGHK

The target of this experiment is DNA polymerase iota (Homo sapiens) (UniProt Q9UNA4). Put plainly: qHTS for Inhibitors of Polymerase Iota. To be noted: Pol iota fluorescent replication assay, 10 min; series mostly up to 115 µM. The essentials:
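Fluorescent replication assay read twice, at 0 min and 10 min after adding 50 nM (final) substrate. Enzyme (10 nM) and compounds were first incubated 15 min at room temperature; enzyme-free buffer wells were negative controls.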
A general note: qHTS replaces the single test concentration by a dilution series.
Turning to `O=C(NCCc1ccc(Cl)cc1)c1ccc2c(c1)N(Cc1ccc(F)cc1)C(=O)CS2`, the Potency result is “inactive”.

Turning to `Cc1sc2nc(CSCC(=O)Nc3c(Cl)cccc3Cl)[nH]c(=O)c2c1C`, the Potency result is “inactive”.

For the compound `Cc1cc(/C=N/NC(=O)CC2(C)OCCO2)c(C)n1-c1ccc(Cl)c(Cl)c1`, the Potency result was “inactive”.

Consider `O=C1CCCN1C(=O)COc1ccc([N+](=O)[O-])cc1`, for which the Potency result is “inactive”.

`Cc1ccnc(-n2sc3ccccc3c2=O)n1`: the Potency is 25.1 µM (active).

With `COc1cc2nc(N3CCCN(C)CC3)nc(NC3CC3)c2cc1OC`, the Potency result was “inactive”.

For `COc1ccc(NC(=O)C2CCN(c3ccc(Sc4ccc(C)cc4)nn3)CC2)c(OC)c1`, the Potency result is “inactive”.

With `Cc1csc(SCC(=O)Nc2sccc2C#N)n1`, the Potency was 22.4 µM (active).

Consider `Cc1ccc2nc(COc3cccc(NC(=O)c4cccc(Cl)c4)c3)cc(=O)n2c1`, for which the Potency was 89.1 µM (active).

Take `CCc1ccc(CNC(=O)c2cc3c(=O)n(CC)c4ccccc4c3s2)cc1`: the Potency entry was “inactive”.

With `CN(C(=O)COC(=O)c1cc(-c2ccco2)nc2ccccc12)C1CCS(=O)(=O)C1` (stereo unspecified), the Potency is 3.55 µM (active).

For the compound `Nc1ccc(/C=C/c2ccnc3ccccc23)c([N+](=O)[O-])c1`, the Potency result was “inactive”.

For `CSc1ccc(CCNC(=O)c2cnn(-c3ccccc3)c2-n2cccc2)cc1`, the Potency result was “inactive”.

Regarding `C=CCc1cccc(/C=N/NC(=O)COc2ccc(-n3cnnn3)cc2)c1O`, the Potency result is “inactive”.

Turning to `COCCCNC(=O)Cn1cc(/C=C(\C#N)C(=O)N2CCN(c3ccccc3)CC2)c2ccccc21`, the Potency result is “inactive”.

Take `COc1ccc(CNC(=O)Cn2nnc(-c3ccc(S(C)(=O)=O)cc3)n2)cc1`: the Potency entry was “inactive”.

For the compound `CCC(CC)c1nn2cc(-c3ccccc3)nc2s1`, the Potency entry was “inactive”.

On to `COc1ccccc1OCC(=O)OCc1cc(-c2ccco2)on1`, for which the Potency result is “inactive”.

With `Cc1ccccc1CN1CCC(CNC(=O)c2c(C)oc3ncnc(N4CCCCC4)c23)CC1`, the Potency result is “inactive”.

As for `Cc1ccsc1C(=O)NCCc1ccco1`, the Potency was 39.8 µM (active).

On to `O=C(CSc1nc2ccccc2c(=O)[nH]1)Nc1nc(-c2ccc(Br)cc2)cs1`, for which the Potency was 6.31 µM (active).

For `CN(C(=O)CSc1nnc(NC(=O)Nc2ccccc2)s1)c1ccccc1`, the Potency entry is “inactive”.

In the case of `CCCCCn1c(CCNC(=O)c2ccc(F)cc2)nc2ccccc21`, the Potency entry is “inactive”.

In the case of `CC(C)(C)n1c(=O)[nH]c2c(c1=O)CCC2`, the Potency entry is “inactive”.

On to `Cc1cccc(NC(=O)CSc2nnc(CNC(=O)c3cccc(C)c3)n2-c2ccccc2)c1`, for which the Potency entry is “inactive”.

Regarding `CC(C)CCNC(=O)c1ccc2c(Cl)c3c(nc2c1)CCC3`, the Potency entry is “inactive”.

Turning to `Cc1ccc(C)c2[nH]c(=O)c(CN(Cc3cccnc3)C(=S)NCc3ccco3)cc12`, the Potency is 44.7 µM (active).

On to `CCOC(=O)c1c(NC(=O)Cc2coc3ccc(CC)cc23)sc2c1CCC2`, for which the Potency result is “inactive”.

As to `Cc1ccc2ncc(C(=O)Nc3ccc(OC(F)(F)F)cc3)c(=O)n2c1`, the Potency result was “inactive”.

Turning to `C=CCn1c(SCC(=O)NCC2CCCO2)nc2sc(C)c(C)c2c1=O` (stereo unspecified), the Potency entry is “inactive”.

`Cc1ccc(Cl)cc1NC(=O)/C(C#N)=C\c1cn(Cc2ccc(F)cc2)c2ccccc12`: the Potency is 89.1 µM (active).

In the case of `O=C(CN1C(=O)COc2ccccc21)Nc1ccc(F)cc1`, the Potency result is “inactive”.

On to `O=C(c1cc2ccccc2s1)N1CCN(c2ccccn2)CC1`, for which the Potency result is “inactive”.

For the compound `Cc1c(NC(=O)Cc2ccccc2)cccc1-c1nc2cccnc2s1`, the Potency result was “inactive”.

In the case of `Cc1c(C)n(Cc2ccc(Cl)cc2)c2ccc(C(=O)NCCc3ccc(S(N)(=O)=O)cc3)cc12`, the Potency entry was “inactive”.

Regarding `COc1ccc(CNC(=O)CC2Oc3ccc(C)cc3NC2=O)cc1` (stereo unspecified), the Potency result was “inactive”.

`Cc1ccc(CCNC(=O)c2ccc(CNS(=O)(=O)c3ccc(C)cc3)cc2)cc1`: the Potency entry was “inactive”.

For the compound `CCN(CC)CCNC(=O)Cn1ncc2c3ccccc3n(Cc3ccccc3C)c2c1=O`, the Potency entry was “inactive”.

For `C=C(C)C(=O)Nc1cccc(C2=NOC3(C2)C[C@H](C(N)=O)N(C(=O)C(c2ccccc2)c2ccccc2)C3)c1` (stereo partly specified), the Potency is 31.6 µM (active).

As for `O=[N+]([O-])c1ccc(COc2ccccc2CN2CCOCC2)cc1`, the Potency result is “inactive”.

As to `CN(C)c1ccc(/C=N\Nc2ccc([N+](=O)[O-])cc2[N+](=O)[O-])cc1Cl`, the Potency result was “inactive”.

Take `O=C(O)C1CCN(C(=O)OCc2ccccc2)CC1`: the Potency result is “inactive”.

For `Cc1ccc(Cn2c(=O)n(-c3ccc(C)cc3)c(=O)c3c2c2cc(C)ccc2n3C)cc1`, the Potency result was “inactive”.

For the compound `Cc1ccc(/C=N/NC(=S)NC2CCCCC2)o1`, the Potency entry was “inactive”.

For the compound `CC1CCC2(CC1)N=C(c1ccccc1)C(=O)N2CC(=O)Nc1ccc(F)c(Cl)c1` (stereo unspecified), the Potency result was “inactive”.

On to `O=C(N/N=C/C=C/c1ccco1)c1cccs1`, for which the Potency is 22.4 µM (active).

Regarding `CCc1ccc(NC(=O)c2sc3nc4c(cc3c2N)CN(CC)CC4)cc1`, the Potency entry was “inactive”.

Turning to `COC(=O)c1ccc2c(c1)N(CC(=O)Nc1ccc(C)c(C)c1)C(=O)c1ccccc1S2`, the Potency entry was “inactive”.

As to `COc1ccc(OCC(=O)Nc2cccc(C(=O)OCc3cc(=O)n4nc(C)sc4n3)c2)cc1`, the Potency is 89.1 µM (active).

As for `CCC(=O)Nc1cccc(C(=O)OCc2cc(=O)n3nc(CC)sc3n2)c1`, the Potency result is “inactive”.

As for `CC1CCC(N2CC(=O)N(CCC3=CCCCC3)C(c3ccc(F)cc3)C2=O)CC1` (stereo unspecified), the Potency entry is “inactive”.

For the compound `COc1ccc(Nc2ncc3c(n2)CCN(C(=O)OC(C)(C)C)C3)cc1`, the Potency entry was “inactive”.

As to `CN(C)c1nccc(NCc2ccccc2)c1C#N`, the Potency result is “inactive”.

As to `Cc1ccc(C)c(S(=O)(=O)c2nnn3c2nc(N2CCOCC2)c2sccc23)c1`, the Potency result is “inactive”.

For the compound `CCc1ccc(NC(=O)CN2C(=O)CSC2=O)cc1`, the Potency entry was “inactive”.

Turning to `CCc1nnc(NC(=O)c2ccc(S(=O)(=O)NC3CCCCC3)cc2)s1`, the Potency entry was “inactive”.

In the case of `O=C(CCCOc1ccccc1)NCc1ccco1`, the Potency result was “inactive”.

In the case of `CCc1ccc(NC(=O)C2CCCN2S(=O)(=O)c2ccc3nc(-c4ccccc4)[nH]c3c2)cc1` (stereo unspecified), the Potency is 89.1 µM (active).

For `Cc1cc(C)c2nc(-c3ccco3)cc(C(=O)O)c2c1`, the Potency is 11.2 µM (active).

In the case of `COCCCNC(=O)Cc1ccc(-n2c(C)nc3cccnc32)cc1`, the Potency result was “inactive”.

`CCN(CC)c1cc(NC2CCCCC2)c2c3c(onc13)-c1ccccc1C2=O`: the Potency result was “inactive”.

Regarding `CN(C(=O)CN1C(=O)/C(=C/c2ccc(Cl)cc2)SC1=S)C1CCS(=O)(=O)C1` (stereo unspecified), the Potency entry is “inactive”.

As for `Cc1ccc(CCNC(=O)c2ccc3c(c2)N(Cc2cc(C)ccc2C)C(=O)c2ccccc2S3=O)cc1` (stereo unspecified), the Potency entry was “inactive”.

For `Cc1nn2c(=O)cc(COC(=O)c3ccccc3NC(=O)COc3ccccc3C)nc2s1`, the Potency result is “inactive”.

As to `O=c1nc2s/c(=C\c3ccco3)c(=O)n2nc1Cc1ccccc1`, the Potency was 7.94 µM (active).

In the case of `COC1=C/C(=C/c2c(N)n3nc(CC(=O)N4CCOCC4)sc3nc2=O)C=CC1=O`, the Potency was 22.4 µM (active).
